# Results filed as inconclusive are left out. A number with no mark means an inactive call. The source made the active and inactive calls. The call rests on the fitted dose curve.
# Biological target: Thyrotropin receptor (Homo sapiens) (UniProt P16473)
# Assay: qHTS assay to identify small molecule antagonists of the thyroid stimulating hormone receptor (TSHR) signaling pathway (AID 1259385); further: nearly all actives have a fitted effect of over 20% in size
# Conditions: TSHR-HEK293 cAMP HTRF, TSH-stimulated antagonist mode; series mostly up to 92.4 µM; activity change, negative = inhibition: at the top concentration
# Description: U.S. Tox21 Program National Center for Advancing Translational Sciences [NCATS] NIH Chemical Genomics Center [NCGC] U.S. Environmental Protection Agency [EPA] National Institutes of Environmental Health Sciences [NIEHS] National Toxicology Program [NTP] U.S. Food and Drug Administration [FDA] Tox21 Assay Overview: TSHR is the receptor for thyrotropin (thyroid stimulating hormone or TSH), a member of the glycoprotein hormone family. TSH is released by the anterior pituitary gland and is the main regulator of thyroid gland growth and development. Upon binding circulating thyrotropin, a G-protein signal cascade activates adenylyl cyclase and […] cAMP concentration is increased. cAMP is a key second messenger involved extensively in cellular signal transduction pathways associated with the majority of G-protein coupled receptors (GPCRs). The activation of these GPCRs by neurotransmitters, lipids, nucleotides, peptides and hormones results in the activation or the inhibition of plasma membrane-bound adenylate cyclase through heterotrimeric G-proteins. A cell-based TSHR assay can be used to screen chemical compounds that modulate TSHR either in agonist or antagonist mode.
# Tox21 Assay Protocol Summary: TSHR-Hek293 cells were dispensed at 800 cells/4uL/well in 1536-well white plates using a Multidrop dispenser. After the assay plates were incubated at a 37C/5% CO2 incubator for 18 hrs, 23 nL of compounds dissolved in DMSO, positive controls or DMSO only was transferred to the assay plate by a pin tool, followed by 1 ul medium containing Ro20-1724. For the antagonist mode screening, 1 uL of TSH was added on the top of the cell/compound mixtures to achieve a final agonist concentration of 1.5 ng/mL. After 30 min of incubation at room temperature, 2.5 ul/well of cAMP-d2 and 2.5 ul/well of anti-cAMP-cryptate were added respectively into the assay plates using a Flying Reagent Dispenser. The plates were incubated at room temperature for 1 hr. The fluorescence intensity in the plates was measured using an Envision plate reader. Each test compound was measured at 15 concentrations and in triplicates.
# On the % scale 0 is the no-effect control and ±100 the full control effect; potency means the concentration at half of the fitted maximal effect.
# Sequence of Thyrotropin receptor (Homo sapiens) (P16473 whole entry, looked up): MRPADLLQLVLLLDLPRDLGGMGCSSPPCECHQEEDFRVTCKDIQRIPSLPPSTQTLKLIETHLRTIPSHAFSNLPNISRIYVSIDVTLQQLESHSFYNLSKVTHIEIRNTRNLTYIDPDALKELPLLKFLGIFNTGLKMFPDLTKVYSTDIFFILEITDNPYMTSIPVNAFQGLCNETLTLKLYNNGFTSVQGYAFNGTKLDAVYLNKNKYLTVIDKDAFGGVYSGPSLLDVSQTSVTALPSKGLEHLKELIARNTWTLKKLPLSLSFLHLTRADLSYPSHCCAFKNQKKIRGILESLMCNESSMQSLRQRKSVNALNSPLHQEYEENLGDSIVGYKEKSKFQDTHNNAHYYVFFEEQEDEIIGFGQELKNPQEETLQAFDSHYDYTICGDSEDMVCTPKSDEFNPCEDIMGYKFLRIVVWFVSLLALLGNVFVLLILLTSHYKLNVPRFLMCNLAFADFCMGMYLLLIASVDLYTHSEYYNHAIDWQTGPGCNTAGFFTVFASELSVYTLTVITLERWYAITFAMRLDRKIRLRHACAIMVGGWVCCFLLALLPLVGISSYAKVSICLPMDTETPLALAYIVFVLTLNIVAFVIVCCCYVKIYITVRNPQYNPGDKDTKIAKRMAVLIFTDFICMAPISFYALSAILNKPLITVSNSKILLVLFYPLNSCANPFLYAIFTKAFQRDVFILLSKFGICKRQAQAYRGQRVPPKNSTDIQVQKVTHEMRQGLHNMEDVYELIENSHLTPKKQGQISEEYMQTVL
Compound,"activity change, negative = inhibition",Potency
CO[Si](C)(OC)OC,-0.281%,–
CC1CC(=O)NN=C1c1ccc(NCC(C)(C)NCC(O)COc2cc(Cl)ccc2C#N)cc1 (stereo not given),1.35% [at 42.5 µM],–
CNCCCC1c2ccccc2C=Cc2ccccc21,–,26.6 µM (active)
CCCCCCCCCCCCCCCCBr,-0.923% [at 19 µM],–
Cc1c(C(=O)NN2CCCCC2)nn(-c2ccc(Cl)cc2Cl)c1-c1ccc(Cl)cc1,-6.5% [at 42.5 µM],–
C1COCO1,0.467%,–
CCCOCCOCCO,-0.852%,–
CN1CCN(CCCN2c3ccccc3Sc3ccc(S(=O)(=O)N(C)C)cc32)CC1,–,29.8 µM (active)
COCc1c(C(C)C)nc(C(C)C)c(/C=C/[C@@H](O)C[C@@H](O)CC(=O)O)c1-c1ccc(F)cc1,–,inactive
O=C(OCCOCCO)c1ccccc1Nc1cccc(C(F)(F)F)c1,-0.457% [at 42.5 µM],–
CCn1cc(C(=O)O)c(=O)c2cc(F)c(N3CCNCC3)nc21,-0.616% [at 42.5 µM],–
O=C(N[C@@H](c1ccccc1)[C@@H]1CCCCN1)c1cccc(C(F)(F)F)c1Cl,-0.312%,–
COC(=O)c1cc(Cl)ccc1NS(=O)(=O)C(F)(F)F,0.489% [at 42.5 µM],–
COC(=O)c1cc(S(N)(=O)=O)ccc1OC,-0.875% [at 42.5 µM],–
COCCOC(=O)C1=C(C)NC(C)=C(C(=O)OC/C=C/c2ccccc2)C1c1cccc([N+](=O)[O-])c1 (stereo not given),0.312% [at 42.5 µM],–
CCOC(=O)c1ccccc1OC,1.72%,–
O=C(CCCCCCCCC#CI)Oc1ccccc1,4.5% [at 42.5 µM],–
C[C@@H]1C[C@H]2[C@@H]3CCC4=CC(=O)C=C[C@]4(C)[C@@]3(F)[C@@H](O)C[C@]2(C)[C@H]1C(=O)CO,-7.35% [at 42.5 µM],–
Cc1ccnc2ccccc12,8.01%,–
Cc1cc(O)c2c(O)c3c(O)cccc3cc2c1,-0.807% [at 42.5 µM],–

Compound,"activity change, negative = inhibition",Potency
C=CCNc1nc(NCC=C)nc(N2CCN(C(c3ccc(F)cc3)c3ccc(F)cc3)CC2)n1,–,9.44 µM (active)
CCCOC(=O)c1ccc(C(=O)OCCC)nc1,2.44%,–
C[Si](NC1CCCCC1)(NC1CCCCC1)NC1CCCCC1,-0.521%,–
CC1=C(C=O)C(C)(C)CCC1,-0.0878%,–
CCOC(=O)c1ccccc1C,0.0235%,–
NC(=O)Nc1ccc(Cl)c(Cl)c1,-1.88%,–
Cc1ccc(/C=N/n2c(-c3ccccc3)csc2=S)cc1,-10.9% [at 42.5 µM],–
CCC(C(=O)OCCN(CC)CC)c1ccccc1 (stereo not given),-5.49% [at 42.5 µM],–
COc1ccc(CCC(=O)c2c(O)cc(O[C@@H]3O[C@H](CO)[C@@H](O)[C@H](O)[C@H]3O[C@@H]3O[C@@H](C)[C@H](O)[C@@H](O)[C@H]3O)cc2O)cc1O,5.41%,–
O=C(O)c1c(O)c(-c2ccccc2)nc2ccccc12,-0.0052% [at 42.5 µM],–
CCOCCn1c(C2CCN(CCc3ccc(C(C)(C)C(=O)O)cc3)CC2)nc2ccccc21,3.44% [at 42.5 µM],–
CC(C)CCCCCCOC(=O)CCCCC(=O)OCCCCCCC(C)C,-0.84%,–
CCC(=O)Oc1ccc(/C(CC)=C(\CC)c2ccc(OC(=O)CC)cc2)cc1,-0.527%,–
CCC(C)(C)C1CCC(O)CC1 (stereo not given),-9.2%,–
CN1Cc2cc(C(=O)N3CCC(C4CCNCC4)CC3)ccc2N[C@@H](CC(=O)O)C1=O,3.54% [at 42.5 µM],–
CCCOC(=O)c1ccc(N)cc1,-0.272% [at 42.5 µM],–
CNC(=S)NC,0.194%,–
C/C(=N/NC(=O)c1ccncc1)C(=O)O,1.24% [at 42.5 µM],–
CCCCCCOC(=O)C(C)C,1.54%,–
C=CCCCCCCCCCCCCCCCC,-0.238% [at 8.39 µM],–

# — PubChem BioAssay (Tox21)
